# From PMC7862700, “An all-to-all approach to the identification of sequence-specific readers for epigenetic DNA modifications on cytosine”
# Assays:
# Experiment in all cases: DAPPL (digital affinity profiling via proximity ligation, sequencing); 10 mM Tris-HCl pH 7.5, 50 mM NaCl, 1 mM DTT, 4% glycerol, room temperature, 30 min; GST-TFs on glutathione beads, 16-mer random dsDNA library, 0.1% formaldehyde crosslink after washing; high values mean tight binding
# [1] = biological target: T1, FEV (Homo sapiens, UniProt Q99581 1-238); details: protein: recombinant; tags: N-terminal GST; dsDNA, one strand shown
# T1 sequence: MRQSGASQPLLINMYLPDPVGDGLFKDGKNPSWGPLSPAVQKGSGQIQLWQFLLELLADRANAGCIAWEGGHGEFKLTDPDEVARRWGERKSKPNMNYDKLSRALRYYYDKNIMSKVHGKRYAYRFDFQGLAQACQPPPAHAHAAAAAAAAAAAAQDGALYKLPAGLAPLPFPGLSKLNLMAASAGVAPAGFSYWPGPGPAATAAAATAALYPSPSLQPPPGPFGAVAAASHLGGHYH
# Summary of the method: (§1)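 A tag-only sample was pooled with DNA-barcoded human transcription factors that had been expressed in yeast as GST fusions and captured on glutathione beads. The pools were incubated for 30 min at room temperature with 200 nmole of a random double-stranded 16-mer DNA library in Tris/NaCl/DTT/glycerol buffer, then washed, crosslinked with 0.1% formaldehyde, proximity-ligated (BsaI/T4 ligase, 1 h, 37 °C), PCR-amplified and sequenced on an Illumina NextSeq500. Binding signal is each hexamer's read frequency for a factor divided by its frequency for the tag-only sample.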
# [2] = biological target: ETV5 (Homo sapiens, UniProt P41161 1-510); details: protein: recombinant; tags: N-terminal GST; dsDNA, one strand shown
# Sequence of ETV5 (P41161 whole entry): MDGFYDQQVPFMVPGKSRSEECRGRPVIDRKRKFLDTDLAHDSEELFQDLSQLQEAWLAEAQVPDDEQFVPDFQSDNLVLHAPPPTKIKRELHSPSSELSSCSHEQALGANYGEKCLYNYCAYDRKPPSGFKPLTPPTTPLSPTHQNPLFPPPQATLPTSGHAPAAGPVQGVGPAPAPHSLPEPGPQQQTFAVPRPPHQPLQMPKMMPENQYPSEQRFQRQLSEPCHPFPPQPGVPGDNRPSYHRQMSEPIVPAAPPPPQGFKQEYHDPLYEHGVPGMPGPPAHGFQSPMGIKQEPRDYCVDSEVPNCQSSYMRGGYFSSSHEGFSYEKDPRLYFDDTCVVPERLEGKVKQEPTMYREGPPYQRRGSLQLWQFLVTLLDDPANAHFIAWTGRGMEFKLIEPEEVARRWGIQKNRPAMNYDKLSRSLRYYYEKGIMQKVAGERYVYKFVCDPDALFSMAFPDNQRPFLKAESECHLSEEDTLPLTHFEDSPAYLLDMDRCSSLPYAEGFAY
# Summary of the method: as §1
# [3] = biological target: HSF1 (Homo sapiens, UniProt Q00613 1-529); details: protein: recombinant; tags: N-terminal GST; chain copies: 3; dsDNA, one strand shown
# Sequence of HSF1 (Q00613 whole entry): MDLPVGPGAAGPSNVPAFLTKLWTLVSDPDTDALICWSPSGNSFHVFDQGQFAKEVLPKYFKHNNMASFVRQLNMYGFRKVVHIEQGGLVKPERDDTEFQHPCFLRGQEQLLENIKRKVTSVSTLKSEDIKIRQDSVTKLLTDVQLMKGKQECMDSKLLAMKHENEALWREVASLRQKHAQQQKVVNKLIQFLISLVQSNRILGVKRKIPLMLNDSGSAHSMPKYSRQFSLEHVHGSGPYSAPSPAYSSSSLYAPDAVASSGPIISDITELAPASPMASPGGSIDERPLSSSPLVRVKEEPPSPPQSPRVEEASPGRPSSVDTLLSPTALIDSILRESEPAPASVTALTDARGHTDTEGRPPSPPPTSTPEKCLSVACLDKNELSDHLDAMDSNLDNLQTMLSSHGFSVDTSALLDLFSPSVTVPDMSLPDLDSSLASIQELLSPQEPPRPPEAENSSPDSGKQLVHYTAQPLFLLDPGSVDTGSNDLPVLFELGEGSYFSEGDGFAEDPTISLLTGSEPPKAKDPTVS
# Summary of the method: as §1
# [4] = biological target: T2, SPIC (Homo sapiens, UniProt Q8N5J4 1-248); details: protein: recombinant; tags: N-terminal GST; dsDNA, one strand shown
# T2 sequence: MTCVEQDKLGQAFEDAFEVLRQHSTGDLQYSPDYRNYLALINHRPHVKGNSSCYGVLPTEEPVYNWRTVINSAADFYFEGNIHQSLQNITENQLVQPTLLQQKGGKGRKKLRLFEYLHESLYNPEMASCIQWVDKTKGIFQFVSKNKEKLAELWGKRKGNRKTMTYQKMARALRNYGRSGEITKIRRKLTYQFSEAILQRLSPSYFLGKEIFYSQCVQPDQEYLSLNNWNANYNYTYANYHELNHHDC
# Summary of the method: as §1
# [5] = biological target: ELF4 (Homo sapiens, UniProt Q99607 1-663); details: protein: recombinant; tags: N-terminal GST; dsDNA, one strand shown
# Sequence of ELF4 (Q99607 whole entry): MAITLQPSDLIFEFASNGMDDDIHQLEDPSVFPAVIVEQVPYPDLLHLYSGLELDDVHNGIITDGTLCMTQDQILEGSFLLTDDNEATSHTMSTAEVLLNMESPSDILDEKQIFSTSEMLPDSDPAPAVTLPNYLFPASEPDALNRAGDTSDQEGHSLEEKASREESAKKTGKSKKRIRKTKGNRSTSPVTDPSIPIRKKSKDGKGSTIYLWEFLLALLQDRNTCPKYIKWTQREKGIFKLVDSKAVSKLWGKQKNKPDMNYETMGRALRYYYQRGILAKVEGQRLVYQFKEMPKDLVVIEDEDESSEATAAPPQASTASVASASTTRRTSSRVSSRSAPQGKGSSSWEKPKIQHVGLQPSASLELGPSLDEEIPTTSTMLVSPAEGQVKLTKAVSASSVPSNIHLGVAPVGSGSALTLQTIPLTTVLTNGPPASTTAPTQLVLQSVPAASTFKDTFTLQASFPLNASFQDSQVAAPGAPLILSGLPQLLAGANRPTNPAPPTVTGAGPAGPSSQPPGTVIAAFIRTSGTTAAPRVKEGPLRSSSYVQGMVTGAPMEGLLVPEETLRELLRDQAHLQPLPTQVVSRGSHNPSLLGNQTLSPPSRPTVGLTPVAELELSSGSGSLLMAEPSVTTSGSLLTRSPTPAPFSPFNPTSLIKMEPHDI
# Summary of the method: as §1
# [6] = biological target: T3, ELK4 (Homo sapiens, UniProt P28324-2 1-405); details: protein: recombinant; tags: N-terminal GST; dsDNA, one strand shown
# T3 sequence: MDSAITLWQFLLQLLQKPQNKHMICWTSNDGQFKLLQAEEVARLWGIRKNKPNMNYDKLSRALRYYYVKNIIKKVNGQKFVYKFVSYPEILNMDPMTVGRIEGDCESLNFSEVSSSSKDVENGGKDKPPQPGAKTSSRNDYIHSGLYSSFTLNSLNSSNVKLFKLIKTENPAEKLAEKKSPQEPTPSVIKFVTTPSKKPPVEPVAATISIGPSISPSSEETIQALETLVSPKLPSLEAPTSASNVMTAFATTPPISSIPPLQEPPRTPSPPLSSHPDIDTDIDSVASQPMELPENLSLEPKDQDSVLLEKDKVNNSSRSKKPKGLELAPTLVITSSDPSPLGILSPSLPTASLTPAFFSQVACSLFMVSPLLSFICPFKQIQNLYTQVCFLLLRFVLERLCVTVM
# Summary of the method: as §1
# [7] = biological target: T4, ETV2 (Homo sapiens, UniProt O00321 1-342); details: protein: recombinant; tags: N-terminal GST; dsDNA, one strand shown
# T4 sequence: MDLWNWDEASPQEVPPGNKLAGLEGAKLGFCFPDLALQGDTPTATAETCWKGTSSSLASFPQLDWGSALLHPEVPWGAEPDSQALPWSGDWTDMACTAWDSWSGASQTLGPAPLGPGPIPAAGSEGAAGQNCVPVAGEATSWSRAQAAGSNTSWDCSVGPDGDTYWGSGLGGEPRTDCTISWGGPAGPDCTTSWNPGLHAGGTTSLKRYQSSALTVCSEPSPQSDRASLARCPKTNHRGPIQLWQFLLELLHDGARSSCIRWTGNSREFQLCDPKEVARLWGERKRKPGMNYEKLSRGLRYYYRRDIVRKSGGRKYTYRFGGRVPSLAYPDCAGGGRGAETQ
# Summary of the method: as §1
# [8] = biological target: T5, ELF3 (Homo sapiens, UniProt P78545 1-371); details: protein: recombinant; tags: N-terminal GST; dsDNA, one strand shown
# T5 sequence: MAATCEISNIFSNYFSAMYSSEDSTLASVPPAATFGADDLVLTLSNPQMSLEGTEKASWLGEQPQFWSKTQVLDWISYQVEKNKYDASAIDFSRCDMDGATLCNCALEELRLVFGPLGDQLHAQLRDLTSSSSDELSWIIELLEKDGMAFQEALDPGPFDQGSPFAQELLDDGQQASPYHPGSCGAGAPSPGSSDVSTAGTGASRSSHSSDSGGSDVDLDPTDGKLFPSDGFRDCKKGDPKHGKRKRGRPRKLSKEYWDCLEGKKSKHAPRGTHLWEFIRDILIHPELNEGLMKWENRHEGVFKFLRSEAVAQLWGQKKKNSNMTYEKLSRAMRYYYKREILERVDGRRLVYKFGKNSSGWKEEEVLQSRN
# Summary of the method: as §1
# [9] = biological target: CRX (Homo sapiens, UniProt O43186 1-299); details: protein: recombinant; tags: N-terminal GST; dsDNA, one strand shown
# Sequence of CRX (O43186 whole entry): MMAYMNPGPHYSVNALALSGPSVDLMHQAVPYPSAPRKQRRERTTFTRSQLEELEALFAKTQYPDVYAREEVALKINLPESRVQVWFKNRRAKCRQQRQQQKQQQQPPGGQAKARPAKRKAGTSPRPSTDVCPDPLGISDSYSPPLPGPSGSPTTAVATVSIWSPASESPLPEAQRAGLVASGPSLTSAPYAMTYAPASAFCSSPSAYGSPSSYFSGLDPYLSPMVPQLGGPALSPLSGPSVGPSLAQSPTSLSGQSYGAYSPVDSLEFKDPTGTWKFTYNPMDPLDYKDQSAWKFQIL
# Summary of the method: as §1
# [10] = biological target: ETV1 (Homo sapiens, UniProt P50549 1-477); details: protein: recombinant; tags: N-terminal GST; dsDNA, one strand shown
# Sequence of ETV1 (P50549 whole entry): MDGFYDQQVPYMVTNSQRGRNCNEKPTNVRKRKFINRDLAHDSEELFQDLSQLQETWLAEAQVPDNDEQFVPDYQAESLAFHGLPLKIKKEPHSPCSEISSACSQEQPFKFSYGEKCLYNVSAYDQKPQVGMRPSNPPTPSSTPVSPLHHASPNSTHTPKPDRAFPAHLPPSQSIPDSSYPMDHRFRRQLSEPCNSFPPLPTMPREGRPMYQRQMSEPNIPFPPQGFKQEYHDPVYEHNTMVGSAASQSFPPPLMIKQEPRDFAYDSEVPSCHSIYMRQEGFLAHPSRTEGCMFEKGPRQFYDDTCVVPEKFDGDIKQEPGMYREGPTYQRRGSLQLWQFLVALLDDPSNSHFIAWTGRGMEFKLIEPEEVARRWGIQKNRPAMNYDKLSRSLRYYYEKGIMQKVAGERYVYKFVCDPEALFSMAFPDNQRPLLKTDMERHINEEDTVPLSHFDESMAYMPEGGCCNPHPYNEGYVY
# Summary of the method: as §1
# [11] = biological target: T6, ERF (Homo sapiens, UniProt P50548 1-548); details: protein: recombinant; tags: N-terminal GST; dsDNA, one strand shown
# T6 sequence: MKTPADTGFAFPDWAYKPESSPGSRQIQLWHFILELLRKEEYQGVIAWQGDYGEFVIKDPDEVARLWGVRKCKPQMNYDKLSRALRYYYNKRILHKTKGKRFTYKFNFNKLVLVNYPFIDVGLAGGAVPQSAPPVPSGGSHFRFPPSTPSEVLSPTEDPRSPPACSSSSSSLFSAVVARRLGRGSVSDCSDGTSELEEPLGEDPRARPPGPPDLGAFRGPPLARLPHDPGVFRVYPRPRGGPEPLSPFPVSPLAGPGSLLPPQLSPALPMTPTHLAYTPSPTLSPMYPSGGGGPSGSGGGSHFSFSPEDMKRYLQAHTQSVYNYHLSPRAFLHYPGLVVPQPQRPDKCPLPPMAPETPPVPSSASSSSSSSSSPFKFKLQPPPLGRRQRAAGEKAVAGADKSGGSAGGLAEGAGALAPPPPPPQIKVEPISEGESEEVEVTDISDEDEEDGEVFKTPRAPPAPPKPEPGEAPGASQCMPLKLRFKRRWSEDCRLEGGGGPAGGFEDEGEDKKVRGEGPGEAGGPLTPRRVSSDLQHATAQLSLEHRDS
# Summary of the method: as §1
# [12] = biological target: T7, ETV3L (Homo sapiens, UniProt Q6ZN32 1-361); details: protein: recombinant; tags: N-terminal GST; dsDNA, one strand shown
# T7 sequence: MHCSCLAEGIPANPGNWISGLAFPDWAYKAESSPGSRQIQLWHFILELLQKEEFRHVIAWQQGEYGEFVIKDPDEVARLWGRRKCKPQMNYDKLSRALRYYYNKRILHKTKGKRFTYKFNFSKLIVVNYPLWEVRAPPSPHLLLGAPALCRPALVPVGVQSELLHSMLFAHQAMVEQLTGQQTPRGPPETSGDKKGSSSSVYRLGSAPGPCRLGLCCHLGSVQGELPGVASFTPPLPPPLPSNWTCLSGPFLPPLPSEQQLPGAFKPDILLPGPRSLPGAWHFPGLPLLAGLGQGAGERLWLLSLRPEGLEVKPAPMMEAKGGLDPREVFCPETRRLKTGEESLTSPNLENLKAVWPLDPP
# Summary of the method: as §1
# [13] = biological target: T8, ETS2 (Homo sapiens, UniProt P15036 1-469); details: protein: recombinant; tags: N-terminal GST; dsDNA, one strand shown
# T8 sequence: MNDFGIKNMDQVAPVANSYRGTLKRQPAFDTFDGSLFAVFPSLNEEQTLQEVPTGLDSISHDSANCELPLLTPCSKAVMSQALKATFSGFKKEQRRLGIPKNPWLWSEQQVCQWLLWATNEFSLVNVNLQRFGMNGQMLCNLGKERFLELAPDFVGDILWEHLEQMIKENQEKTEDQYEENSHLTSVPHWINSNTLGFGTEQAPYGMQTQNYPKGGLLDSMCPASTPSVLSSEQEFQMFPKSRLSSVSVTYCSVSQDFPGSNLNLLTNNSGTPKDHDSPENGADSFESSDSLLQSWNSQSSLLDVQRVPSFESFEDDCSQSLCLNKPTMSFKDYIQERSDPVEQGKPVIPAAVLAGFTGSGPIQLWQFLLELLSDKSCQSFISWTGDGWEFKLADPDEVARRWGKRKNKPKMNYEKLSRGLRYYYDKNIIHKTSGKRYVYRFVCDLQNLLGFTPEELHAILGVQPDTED
# Summary of the method: as §1
# [14] = biological target: T9, SPDEF (Homo sapiens, UniProt O95238 1-335); details: protein: recombinant; tags: N-terminal GST; dsDNA, one strand shown
# T9 sequence: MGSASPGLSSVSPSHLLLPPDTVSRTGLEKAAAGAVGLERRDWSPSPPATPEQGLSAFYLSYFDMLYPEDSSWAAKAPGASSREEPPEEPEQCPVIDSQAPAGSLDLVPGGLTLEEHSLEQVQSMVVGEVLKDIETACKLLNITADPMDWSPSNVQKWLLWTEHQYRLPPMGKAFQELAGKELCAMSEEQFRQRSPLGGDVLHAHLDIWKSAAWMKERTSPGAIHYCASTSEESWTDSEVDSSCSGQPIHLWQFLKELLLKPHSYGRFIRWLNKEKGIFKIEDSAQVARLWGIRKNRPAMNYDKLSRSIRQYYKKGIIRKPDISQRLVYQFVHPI
# Summary of the method: as §1
# [15] = biological target: T10, ETV7 (Homo sapiens, UniProt Q9Y603 1-341); details: protein: recombinant; tags: N-terminal GST; dsDNA, one strand shown
# T10 sequence: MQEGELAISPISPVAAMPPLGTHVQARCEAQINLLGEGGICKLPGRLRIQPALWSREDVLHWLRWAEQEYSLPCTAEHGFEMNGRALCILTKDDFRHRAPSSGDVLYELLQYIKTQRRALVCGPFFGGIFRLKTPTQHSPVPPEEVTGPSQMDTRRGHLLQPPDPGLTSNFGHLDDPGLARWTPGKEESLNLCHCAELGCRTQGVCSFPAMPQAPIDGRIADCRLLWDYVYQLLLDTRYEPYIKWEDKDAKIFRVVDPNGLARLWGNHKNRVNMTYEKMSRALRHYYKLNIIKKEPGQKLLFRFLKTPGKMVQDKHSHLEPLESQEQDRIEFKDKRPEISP
# Summary of the method: as §1
# [16] = biological target: T11, ELF5 (Homo sapiens, UniProt Q9UKW6-2 1-255); details: protein: recombinant; tags: N-terminal GST; dsDNA, one strand shown
# T11 sequence: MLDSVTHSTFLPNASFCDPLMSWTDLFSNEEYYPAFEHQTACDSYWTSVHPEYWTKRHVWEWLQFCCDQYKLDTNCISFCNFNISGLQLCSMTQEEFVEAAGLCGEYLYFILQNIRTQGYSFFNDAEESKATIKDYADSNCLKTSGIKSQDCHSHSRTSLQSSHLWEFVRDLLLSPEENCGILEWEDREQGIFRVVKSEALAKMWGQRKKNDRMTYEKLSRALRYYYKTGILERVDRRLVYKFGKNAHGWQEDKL
# Summary of the method: as §1
# [17] = biological target: T12, ETV3 (Homo sapiens, UniProt P41162-2 1-143); details: protein: recombinant; tags: N-terminal GST; dsDNA, one strand shown
# T12 sequence: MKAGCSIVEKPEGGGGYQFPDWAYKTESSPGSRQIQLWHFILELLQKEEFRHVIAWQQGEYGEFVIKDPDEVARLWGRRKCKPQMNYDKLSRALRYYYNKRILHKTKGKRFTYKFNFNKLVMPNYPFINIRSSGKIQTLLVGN
# Summary of the method: as §1
# [18] = biological target: ETV6 (Homo sapiens, UniProt P41212 1-452); details: protein: recombinant; tags: N-terminal GST; dsDNA, one strand shown
# Sequence of ETV6 (P41212 whole entry): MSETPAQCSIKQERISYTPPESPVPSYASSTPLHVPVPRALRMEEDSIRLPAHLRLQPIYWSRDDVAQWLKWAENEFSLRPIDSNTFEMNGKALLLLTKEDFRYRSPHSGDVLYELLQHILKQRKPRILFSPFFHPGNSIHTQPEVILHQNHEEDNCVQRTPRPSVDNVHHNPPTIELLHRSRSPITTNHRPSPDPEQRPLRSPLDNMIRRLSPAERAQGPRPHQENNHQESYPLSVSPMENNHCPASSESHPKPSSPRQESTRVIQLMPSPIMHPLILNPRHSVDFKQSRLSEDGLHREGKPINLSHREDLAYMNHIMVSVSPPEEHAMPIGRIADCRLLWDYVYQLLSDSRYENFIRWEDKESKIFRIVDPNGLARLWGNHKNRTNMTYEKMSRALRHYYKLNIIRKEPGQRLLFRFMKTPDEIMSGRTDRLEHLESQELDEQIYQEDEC
# Summary of the method: as §1
sequence,measurement,setting,value
ATACTC,binding signal,[1],"1.27 fold enrichment (6-mer frequency, TF over GST control)"
same,binding signal,[2],"1.22 fold enrichment (6-mer frequency, TF over GST control)"
same,binding signal,[3],"1.41 fold enrichment (6-mer frequency, TF over GST control)"
same,binding signal,[4],"1.42 fold enrichment (6-mer frequency, TF over GST control)"
same,binding signal,[5],"1.25 fold enrichment (6-mer frequency, TF over GST control)"
same,binding signal,[6],"1.23 fold enrichment (6-mer frequency, TF over GST control)"
same,binding signal,[7],"1.3 fold enrichment (6-mer frequency, TF over GST control)"
same,binding signal,[8],"1.23 fold enrichment (6-mer frequency, TF over GST control)"
same,binding signal,[9],"1.37 fold enrichment (6-mer frequency, TF over GST control)"
same,binding signal,[10],"1.28 fold enrichment (6-mer frequency, TF over GST control)"
same,binding signal,[11],"1.36 fold enrichment (6-mer frequency, TF over GST control)"
same,binding signal,[12],"1.22 fold enrichment (6-mer frequency, TF over GST control)"
same,binding signal,[13],"1.26 fold enrichment (6-mer frequency, TF over GST control)"
same,binding signal,[14],"1.32 fold enrichment (6-mer frequency, TF over GST control)"
same,binding signal,[15],"1.23 fold enrichment (6-mer frequency, TF over GST control)"
same,binding signal,[16],"1.25 fold enrichment (6-mer frequency, TF over GST control)"
same,binding signal,[17],"1.33 fold enrichment (6-mer frequency, TF over GST control)"
same,binding signal,[18],"1.33 fold enrichment (6-mer frequency, TF over GST control)"
